Results from PubChem BioAssay (EPA / NIEHS).
Where “and” joins values, the source holds several entries; their conditions need not be identical. Equal entries are not always repeated. Where a structure was tested more than once in an assay, its records may differ in their call. Calls of active or inactive are those of the source. The calls were made as follows, unless noted: active = hit-call score of the fitted dose curve at least 0.9, where 1 is the maximum; inactive = score below 0.9.

Experiments:
[1] = read-out: Monocyte Chemoattractant Protein-1 (MCP1), CCL2 (gene 6347); assay: BSK_SAg_MCP1: BioMAP Diversity Plus: SAg Assay for Monocyte Chemoattractant Protein-1 (MCP1) Biomarker Activity (AID 2283090); details: primary human HUVEC with PBMC; actives raise or lower the signal
Method in brief: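 Values derive from bidirectional fitting of ELISA-measured MCP1 against DMSO controls. Readings were taken 24 h after dosing human vascular endothelial cells co-cultured with peripheral blood mononuclear cells under superantigen stimulation.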

[2] = read-out: E-selectin (Homo sapiens) (UniProt P16581); assay: BSK_SAg_Eselectin: BioMAP Diversity Plus: SAg Assay for Eselectin Biomarker Activity (AID 2283091); details: primary human HUVEC with PBMC; actives raise or lower the signal
Method in brief: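 Cell-surface E-selectin is read by ELISA at 24 h in the SAg co-culture of HUVEC and PBMC. Curves are fitted in both directions relative to DMSO. Parallel SRB total-protein staining tracks overt toxicity.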

[3] = read-out: Monokine induced gamma interferon (MIG), CXCL9 (gene 4283); assay: BSK_SAg_MIG: BioMAP Diversity Plus: SAg Assay for Monokine induced gamma interferon (MIG) Biomarker Activity (AID 2283092); details: primary human HUVEC with PBMC; actives raise or lower the signal
Method in brief: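 Endothelial cells and PBMC were co-cultured, exposed to test chemicals, and sampled 24 h later. MIG was measured by ELISA, and responses were fitted in both directions relative to DMSO.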

[4] = BSK_SAg_PBMCCytotoxicity: PBMC Cytotoxicity Assessment in the BioMAP Diversity Plus: SAg Assay (AID 2283093); details: primary human HUVEC with PBMC;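 also: PBMC viability measured as Alamar Blue reduction fluorescence at 546/580 nm; fitted both ways against DMSO so a hit may be loss or gain of signal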;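 as to AC50: PBMC superantigen activated with SEB plus TSST-1 one hour after compound addition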
Method in brief: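 Alamar Blue reduction (6 h, 546/580 nm) reports PBMC cytotoxicity after 90 h superantigen activation (SEB, TSST-1; 20 ng/mL final each) with 1 h compound pre-treatment. Gain or loss of signal fitted versus DMSO.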

[5] = read-out: Interleukin-8 (IL8), CXCL8 (gene 3576); assay: BSK_SAg_IL8: BioMAP Diversity Plus: SAg Assay for Interleukin-8 (IL8) Biomarker Activity (AID 2283094); details: primary human HUVEC with PBMC; actives raise or lower the signal
Method in brief: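 Primary human endothelial cells with PBMC, exposed 24 h; IL-8 determined by ELISA, analysed bidirectionally relative to DMSO.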

[6] = BSK_SAg_Proliferation: Cell Proliferation Assessment in the BioMAP Diversity Plus: SAg Assay (AID 2283095); details: primary human HUVEC with PBMC;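 also: relative cell number as total protein by SRB absorbance in sub-confluent culture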
Method in brief: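 A human primary co-culture of umbilical vein endothelium and blood mononuclear cells receives compound; relative cell number is quantified at 96 h by SRB staining and 560 nm absorbance, with DMSO-referenced bidirectional curve fitting.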

[7] = BSK_SAg_SRB: Viability Assessment in the BioMAP Diversity Plus: SAg Assay (AID 2283096); details: primary human HUVEC with PBMC;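 also: cells read one day after compound addition; hits may be either gain or loss of signal compared with DMSO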
Method in brief: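 This overt-cytotoxicity endpoint quantifies protein in human endothelial/PBMC co-cultures at 24 h using SRB absorbance (560 nm) after trichloroacetic acid fixation. Values reflect signal change from the DMSO negative control, fitted bidirectionally.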

[8] = molecular target: human CYP2D6, CYP2D6 (gene 1565) (UniProt P10635); assay: NVS_ADME_hCYP2D6: NovaScreen (NVS) CYP450-related Enzyme Activity (ADME) Assay for human CYP2D6 (AID 2283107; active = hit-call score of the fitted dose curve at least 0.9, where 1 is the maximum)
human CYP2D6, CYP2D6 (gene 1565), sequence (P10635 whole entry, looked up): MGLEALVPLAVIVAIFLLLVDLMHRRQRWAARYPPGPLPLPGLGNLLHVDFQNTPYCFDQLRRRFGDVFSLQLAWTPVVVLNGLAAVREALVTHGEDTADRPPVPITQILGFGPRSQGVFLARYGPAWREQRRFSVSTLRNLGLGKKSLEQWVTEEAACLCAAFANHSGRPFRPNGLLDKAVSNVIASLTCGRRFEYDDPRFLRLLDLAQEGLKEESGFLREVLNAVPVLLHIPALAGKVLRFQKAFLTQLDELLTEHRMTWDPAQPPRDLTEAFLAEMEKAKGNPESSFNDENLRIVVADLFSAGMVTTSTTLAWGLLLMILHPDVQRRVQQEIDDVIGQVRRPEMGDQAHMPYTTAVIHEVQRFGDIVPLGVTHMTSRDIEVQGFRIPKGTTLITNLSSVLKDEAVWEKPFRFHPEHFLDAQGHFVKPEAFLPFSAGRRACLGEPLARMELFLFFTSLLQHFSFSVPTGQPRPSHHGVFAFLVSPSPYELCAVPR
Method in brief: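 Fluorescence readout of recombinant CYP2D6 (insect-cell derived) activity after 1 h incubation with test chemical. Acetonitrile served as baseline, loss-of-signal direction. Single-concentration duplicate screening at 10 uM preceded concentration-response retesting.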

Measured: AC50

E-selectin (Homo sapiens), sequence (P16581 whole entry, looked up): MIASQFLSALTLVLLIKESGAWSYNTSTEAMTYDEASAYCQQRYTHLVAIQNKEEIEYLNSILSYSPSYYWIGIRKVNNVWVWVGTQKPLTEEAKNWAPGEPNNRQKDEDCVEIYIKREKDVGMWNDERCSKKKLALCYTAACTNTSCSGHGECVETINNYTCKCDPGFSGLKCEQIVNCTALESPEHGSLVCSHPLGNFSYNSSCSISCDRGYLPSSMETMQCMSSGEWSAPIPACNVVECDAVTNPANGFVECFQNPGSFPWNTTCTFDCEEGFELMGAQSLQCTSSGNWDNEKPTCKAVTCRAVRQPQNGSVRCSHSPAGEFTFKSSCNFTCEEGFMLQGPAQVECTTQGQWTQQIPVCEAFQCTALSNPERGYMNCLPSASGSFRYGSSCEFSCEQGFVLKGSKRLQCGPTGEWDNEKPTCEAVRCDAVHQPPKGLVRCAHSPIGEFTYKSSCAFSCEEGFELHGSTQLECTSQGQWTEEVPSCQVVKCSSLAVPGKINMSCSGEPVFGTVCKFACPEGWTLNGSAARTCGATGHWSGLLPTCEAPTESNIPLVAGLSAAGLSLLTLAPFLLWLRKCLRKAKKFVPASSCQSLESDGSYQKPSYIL

O=C(O)C(F)(F)C(F)(F)C(F)(F)C(=O)O
inactive: [1] | [2] | [3] | [4] | [5] | [6] | [7]

O=C(O)C(F)(F)C(F)(F)C(F)(F)OC(F)(C(F)(F)F)C(F)(F)F
inactive: [1] | [2] | [3] | [4] | [5] | [6] | [7]

FC(F)(F)C(F)(F)C(F)(F)CC1CO1 (configuration not stated)
inactive: [1] | [2] | [3] | [5] | [6] | [7]

CCOC(=O)CC(=O)C(F)(F)C(F)(F)F
inactive: [1] | [2] | [3] | [4] | [5] | [6] | [7]

NCC(F)(F)C(F)(F)C(F)(F)C(F)(F)C(F)(F)C(F)(F)C(F)(F)C(F)(F)F
inactive: [1] | [2] | [3] | [4] | [5] | [6] | [7]

O=C1C=CC(=O)N1c1ccc(Cc2ccc(N3C(=O)C=CC3=O)cc2)cc1
active: [1] 6.98 µM | [2] 6.88 µM | [3] 13 µM | [4] 7.25 µM | [5] 4.35 µM | [6] 3.92 µM | [7] 20 µM

C=C(C)C(=O)OCC(F)(F)C(F)(F)C(F)(F)C(F)F
inactive: [1] | [2] | [3] | [4] | [5] | [6] | [7]

Brc1nc2ccccc2s1
inactive: [1] | [2] | [3] | [4] | [5] | [6] | [7]

OCC(O)CC(F)(F)C(F)(F)C(F)(F)C(F)(F)F (configuration not stated)
inactive: [1] | [2] | [3] | [4] | [5] | [6] | [7]

CCN(CC)c1ccc(C=O)cc1
inactive: [1] | [2] | [3] | [5] | [6] | [7]

O=S(=O)(Cl)C(F)(F)C(F)(F)C(F)(F)C(F)(F)C(F)(F)C(F)(F)C(F)(F)C(F)(F)F
active: [2] 37.5 µM | [7] 43.2 µM and 55.5 µM
inactive: [1] | [2] | [3] | [5] | [6]

C=CC(=O)OCC(F)(F)C(F)(F)C(F)(F)COC(=O)C=C
active: [1] 22.5 µM and 14 µM | [2] 8.53 µM and 9.25 µM | [3] 19.3 µM and 18.6 µM | [4] 14.2 µM and 12.8 µM | [5] 14.2 µM and 5.57 µM | [6] 6.99 µM and 5.35 µM | [7] 43.7 µM and 45.6 µM

O=C=Nc1cccc2c(N=C=O)cccc12
inactive: [1] | [2] | [3] | [4] | [5] | [6] | [7]

NC(=O)C(F)(F)C(F)(F)C(F)(F)C(F)(F)C(F)(F)C(F)(F)C(F)(F)F
inactive: [1] | [2] | [3] | [4] | [5] | [6] | [7]

O=S(=O)(OCC(F)(F)F)C(F)(F)C(F)(F)C(F)(F)C(F)(F)F
inactive: [1] | [2] | [3] | [5] | [6] | [7]
active: [5] 30 µM

O=C=NCc1cccc(CN=C=O)c1
inactive: [1] | [2] | [3] | [4] | [5] | [6] | [7]

O=C(Cl)C(F)(F)C(F)(F)C(F)(F)C(F)(F)C(F)(F)C(F)(F)F
inactive: [1] | [2] | [3] | [4] | [5] | [6] | [7]

C=CC(=O)OCC(F)(F)C(F)(F)C(F)(F)C(F)(F)C(F)(F)C(F)(F)C(F)(F)C(F)F
active: [2] 30 µM | [4] 26.8 µM and 16.6 µM | [5] 20.8 µM | [6] 36.8 µM and 27.1 µM
inactive: [1] | [2] | [3] | [5] | [7]

OCC(F)(F)C(F)(F)C(F)(F)C(F)(F)C(F)(F)C(F)(F)C(F)(F)C(F)(F)CO
inactive: [1] | [2] | [3] | [5] | [6] | [7]
active: [4] 43.8 µM and 50.7 µM | [6] 45.5 µM

OCC(F)(F)C(F)(F)C(F)(F)C(F)(F)C(F)(F)C(F)(F)CO
inactive: [1] | [2] | [3] | [5] | [6] | [7]

O=C(O)C(F)(F)OC(F)(F)C(F)(F)OC(F)(F)C(F)(F)OC(F)(F)F
inactive: [1] | [2] | [3] | [4] | [5] | [6] | [7]

O=S(=O)(O)CCC(F)(F)C(F)(F)C(F)(F)C(F)(F)C(F)(F)C(F)(F)C(F)(F)C(F)(F)F
inactive: [1] | [2] | [3] | [4] | [5] | [6] | [7]

NS(=O)(=O)C(F)(F)C(F)(F)C(F)(F)C(F)(F)C(F)(F)C(F)(F)F
inactive: [1] | [3] | [5] | [6] | [7]
active: [2] 41.7 µM and 21.7 µM | [5] 30 µM | [7] 55.3 µM

NC(=O)C(F)(F)C(F)(F)C(F)(F)C(F)F
inactive: [1] | [2] | [3] | [5] | [6] | [7]

C[Si](Cl)(Cl)CCC(F)(F)C(F)(F)C(F)(F)C(F)(F)C(F)(F)C(F)(F)F
inactive: [1] | [2] | [3] | [5] | [6] | [7]

O=C(O)CCC(F)(F)C(F)(F)C(F)(F)C(F)(F)C(F)(F)C(F)(F)C(F)(F)F
inactive: [1] | [2] | [3] | [4] | [5] | [6] | [7]

O=C(O)CCC(F)(F)C(F)(F)C(F)(F)F
inactive: [1] | [2] | [3] | [4] | [5] | [6] | [7]

OCC(O)CC(F)(F)C(F)(F)C(F)(F)C(F)(F)C(F)(F)C(F)(F)C(F)(F)C(F)(F)F (configuration not stated)
inactive: [1] | [2] | [3] | [4] | [5] | [6] | [7]

CCN(CC)c1ccc2c(c1)Oc1cc(N(CC)CC)ccc1C21OC(=O)c2ccccc21
active: [4] 6.68 µM | [5] 10 µM | [6] 10 µM
inactive: [1] | [2] | [3] | [7]

CC1=CC2C3C=CC(C3)C2C1C (configuration not stated)
active: [8] 2.84 µM
inactive: [1] | [2] | [3] | [4] | [5] | [6] | [7]

O=C(O)C(F)(F)C(F)(F)C(F)(F)OC(F)(F)F
inactive: [1] | [2] | [3] | [4] | [5] | [6] | [7]
